Laboratory results reported in PubChem BioAssay (NCATS).
Values joined by “and” are separate entries in the source; they are usually repeats but may differ in a detail not shown here. Equal values may be shown once. Records with an inconclusive call do not appear. Some compounds were tested as several samples or in several runs, with calls that do not always agree. Active and inactive are the calls of the source. Calls follow the shape of the dose curve; as a rule, active = well fitted cell-killing curve with a large enough effect; inconclusive = small, poorly fitted or top-dose-only effect, or effect the other way; inactive = no such curve, though single readings can be large or run the other way.

Assay: Viability qHTS for spleen associated tyrosine kinase inhibitor (SYKi) naive MV4-11 cells (AID 1963823); also: nearly all actives have a fitted effect of over 40% in size
Details: MV4-11 AML viability, CellTiter-Glo luminescence, 72 h; series mostly up to 45 µM; viability (% of control): at the top concentration
In short: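 SYK inhibitor-naive MV4-11 cells, 500 per well, exposed to compounds for 72 hr at 37 C, 5% CO2. Viability read as CellTiter-Glo luminescence after 10 min at room temperature.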
Potency is read from the fitted curve at half-maximal effect.

Compound | Potency | viability (% of control)
C[C@@H]1C[C@H]2[C@@H]3C[C@H](F)C4=CC(=O)C(Cl)=C[C@]4(C)[C@@]3(F)[C@@H](O)C[C@]2(C)[C@@]1(O)C(=O)CO | 4.73 µM (active) | –
CCC(C)(CN(C)C)OC(=O)c1ccccc1 (stereo not given) | – | 82.5% (inactive)
Cc1cc(O)c(C)c(C)c1O | – | 69.1% (inactive)
CCCNC(C)(C)COC(=O)c1ccccc1 | – | 76.4% (inactive)
O=C(NCCc1c[nH]c2ccccc12)c1cccnc1 | 0.0019 µM (active) | –
COc1ccc(-c2c(C)nn3c(NCCN4CCOCC4)cc(C)nc23)cc1OC | 8.33 µM (active) | –
CN1[C@@H]2CC[C@H]1CC(NC(=O)n1c(=O)[nH]c3ccccc31)C2 (stereo not given in full) | – | 85.5% (inactive)
O=C1NCCN1CCN1CCC(c2cn(-c3ccc(F)cc3)c3ccc(Cl)cc23)CC1 | 0.668 µM (active) | –
C[N+](C)(C)CC[N+]1(C)Cc2c(Cl)c(Cl)c(Cl)c(Cl)c2C1 | – | 81.9% (inactive)
CC[C@@H](C)Nc1cc(C(=O)NC2CC3CC[C@@H](C2)N3c2ccc(C(=O)C3CC3)cn2)c(C)cc1C(N)=O (stereo not given in full) | 0.013 µM (active) | –
NCc1ccc(S(N)(=O)=O)cc1 | – | 84.5% (inactive)
CCC(=O)NC[C@H](Cc1ccc(OCCc2nc(-c3ccccc3)oc2C)cc1)N/C(C)=C\C(=O)c1ccc(C(F)(F)F)cc1 | 16.6 µM (active) | –
COc1cc2c(Oc3ccc4[nH]c(C)cc4c3F)ccnc2cc1OCC1(N)CC1 | 4.17 µM (active) | –
CCN(Cc1ccncc1)C(=O)C(CO)c1ccccc1 (stereo not given) | – | 87.9% (inactive)
NC(Cc1ccc(Cl)cc1)C(=O)O (stereo not given) | – | 87.6% [at 0.588 µM] (inactive)
COc1ccc([C@@H]2Sc3ccccc3N(CCN(C)C)C(=O)[C@@H]2OC(C)=O)cc1 | inactive | –
CNC1(C)C2CCC(C2)C1(C)C (stereo not given) | – | 80.8% (inactive)
CC(C)(C)Sc1c(CC(C)(C)C(=O)O)n(Cc2ccc(Cl)cc2)c2ccc(OCc3ccc4ccccc4n3)cc12 | inactive and 16.6 µM (active) | –
CC(=NNC(=O)c1cccc(S(=O)(=O)N2CCOCC2)c1)c1cc(Cl)ccc1O | 0.742 µM (active) | –
O=C1OC(CN2CCOCC2)CN1/N=C/c1ccc([N+](=O)[O-])o1 (stereo not given) | – | 92.5% (inactive)

Compound | Potency | viability (% of control)
c1ccc2sc(SSc3nc4ccccc4s3)nc2c1 | – | 96.6% [at 17.3 µM] (inactive)
CO[C@H]1O[C@@H]2O[C@@]3(C)CC[C@H]4[C@H](C)CC[C@@H]([C@H]1C)[C@@]24OO3 | 1.32 µM (active) | –
CN1C(C)(C)CCCC1(C)C | – | 78.5% (inactive)
COc1cc(C=C2CCC/C(=C\c3ccc(O)c(OC)c3)C2=O)ccc1O | 3.76 µM (active) | –
CCCCC1(COC(=O)CCC(=O)O)C(=O)N(c2ccccc2)N(c2ccccc2)C1=O | – | 87.6% (inactive)
CC(C)(C)c1ccc(O)c(O)c1 | 9.69 µM (active) | –
O=C(CCCCCCC(=O)N/N=C/c1ccc(N(c2ccccc2)c2ccccc2)cc1)NO | 4.17 µM (active) | –
C=C1C[C@H]2C=Nc3cc(OCCCOc4cc5c(cc4OC)C(=O)N4CC(=C)C[C@H]4C=N5)c(OC)cc3C(=O)N2C1 | – | 4.71% (inactive)
Cn1cc(/C=C/C(=O)c2cccc(F)c2)cc1/C=C/C(=O)NO | 3.72 µM (active) | –
CC1(C)OC2=C(C(=O)c3ccccc3C2=O)[C@H](NCc2ccccc2)[C@@H]1O | 2.63 µM (active) | –
CCCCCCCCCCCCCCCCCCOCC(O)CO (stereo not given) | – | 78% (inactive)
COc1cccc(Nc2ncnn3ccc(CN4CC[C@@H](N)[C@H](O)C4)c23)c1 | 0.0411 µM (active) | –
COC(=O)[C@@H](N)Cc1ccc(O)c(O)c1 | – | 66.5% (inactive)
CO[C@H]1/C=C\C=C(\C)C(=O)NC2=CC(=O)C(NCCN(C)C)=C(C[C@@H](C)C[C@H](OC)[C@H](O)[C@@H](C)/C=C(/C)[C@@H]1OC(N)=O)C2=O | 0.0332 µM (active) | –
CCC1NC(=O)c2cc(S(N)(=O)=O)c(Cl)cc2N1 (stereo not given) | – | 70.3% (inactive)
COCCNCc1ccc(-c2cc3nccc(Oc4ccc(NC(=S)NC(=O)Cc5ccc(F)cc5)cc4F)c3s2)nc1 | 0.0164 µM (active) | –
CCCCCCCCCCCCCCCCOCCCOP(=O)(O)COC(CO)Cn1ccc(N)nc1=O (stereo not given) | 2.59 µM (active) | –
O=C([O-])C[O-].[Pt+2] | – | 92.9% (inactive)
Cc1c(O)cccc1C(=O)N[C@@H](CSc1ccccc1)[C@H](O)CN1C[C@H]2CCCC[C@H]2C[C@H]1C(=O)NC(C)(C)C | 23.7 µM (active) | –
Nc1ccc(C(=O)OCC(O)CO)cc1 (stereo not given) | – | 76.3% (inactive)

Assay: Viability qHTS for spleen associated tyrosine kinase inhibitor (SYKi) drug resistant MV4-11 cells (AID 1963824); also: nearly all actives have a fitted effect of over 35% in size
Details: SYKi-resistant MV4-11 viability, CellTiter-Glo, 72 h; series mostly up to 45 µM; viability, % of control: at the top concentration
In short: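 SYK inhibitor-resistant MV4-11 AML cells, 500 per well, added to predispensed compounds and incubated 72 hr at 37 C, 5% CO2. Viability measured by CellTiter-Glo luminescence after 10 min at room temperature.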

Compound | Potency | viability, % of control
C[C@@H]1C[C@H]2[C@@H]3C[C@H](F)C4=CC(=O)C(Cl)=C[C@]4(C)[C@@]3(F)[C@@H](O)C[C@]2(C)[C@@]1(O)C(=O)CO | 11.9 µM (active) | –
CCC(C)(CN(C)C)OC(=O)c1ccccc1 (stereo not given) | – | 95.3% (inactive)
Cc1cc(O)c(C)c(C)c1O | – | 80.6% (inactive)
CCCNC(C)(C)COC(=O)c1ccccc1 | – | 79.1% (inactive)
O=C(NCCc1c[nH]c2ccccc12)c1cccnc1 | – | 67.5% (inactive)
COc1ccc(-c2c(C)nn3c(NCCN4CCOCC4)cc(C)nc23)cc1OC | 9.2 µM (active) | –
CN1[C@@H]2CC[C@H]1CC(NC(=O)n1c(=O)[nH]c3ccccc31)C2 (stereo not given in full) | – | 98.7% (inactive)
O=C1NCCN1CCN1CCC(c2cn(-c3ccc(F)cc3)c3ccc(Cl)cc23)CC1 | 1.19 µM (active) | –
C[N+](C)(C)CC[N+]1(C)Cc2c(Cl)c(Cl)c(Cl)c(Cl)c2C1 | – | 83.7% (inactive)
CC[C@@H](C)Nc1cc(C(=O)NC2CC3CC[C@@H](C2)N3c2ccc(C(=O)C3CC3)cn2)c(C)cc1C(N)=O (stereo not given in full) | 0.0259 µM (active) | –
NCc1ccc(S(N)(=O)=O)cc1 | – | 81.6% (inactive)
CCC(=O)NC[C@H](Cc1ccc(OCCc2nc(-c3ccccc3)oc2C)cc1)N/C(C)=C\C(=O)c1ccc(C(F)(F)F)cc1 | 11.8 µM (active) | –
COc1cc2c(Oc3ccc4[nH]c(C)cc4c3F)ccnc2cc1OCC1(N)CC1 | 4.17 µM (active) | –
CCN(Cc1ccncc1)C(=O)C(CO)c1ccccc1 (stereo not given) | – | 92% (inactive)
NC(Cc1ccc(Cl)cc1)C(=O)O (stereo not given) | – | 93.1% [at 0.588 µM] (inactive)
COc1ccc([C@@H]2Sc3ccccc3N(CCN(C)C)C(=O)[C@@H]2OC(C)=O)cc1 | 7.5 µM (active) and inactive | –
CNC1(C)C2CCC(C2)C1(C)C (stereo not given) | – | 78.2% (inactive)
CC(C)(C)Sc1c(CC(C)(C)C(=O)O)n(Cc2ccc(Cl)cc2)c2ccc(OCc3ccc4ccccc4n3)cc12 | inactive and 11.8 µM (active) | –
CC(=NNC(=O)c1cccc(S(=O)(=O)N2CCOCC2)c1)c1cc(Cl)ccc1O | 0.742 µM (active) | –
O=C1OC(CN2CCOCC2)CN1/N=C/c1ccc([N+](=O)[O-])o1 (stereo not given) | 8.41 µM (active) | –

Compound | Potency | viability, % of control
c1ccc2sc(SSc3nc4ccccc4s3)nc2c1 | – | 84.5% [at 17.3 µM] (inactive)
CO[C@H]1O[C@@H]2O[C@@]3(C)CC[C@H]4[C@H](C)CC[C@@H]([C@H]1C)[C@@]24OO3 | 0.934 µM (active) | –
CN1C(C)(C)CCCC1(C)C | – | 89.6% (inactive)
COc1cc(C=C2CCC/C(=C\c3ccc(O)c(OC)c3)C2=O)ccc1O | 3.35 µM (active) | –
CCCCC1(COC(=O)CCC(=O)O)C(=O)N(c2ccccc2)N(c2ccccc2)C1=O | – | 83.9% (inactive)
CC(C)(C)c1ccc(O)c(O)c1 | 6.11 µM (active) | –
O=C(CCCCCCC(=O)N/N=C/c1ccc(N(c2ccccc2)c2ccccc2)cc1)NO | 4.17 µM (active) | –
C=C1C[C@H]2C=Nc3cc(OCCCOc4cc5c(cc4OC)C(=O)N4CC(=C)C[C@H]4C=N5)c(OC)cc3C(=O)N2C1 | – | 4.35% (inactive)
Cn1cc(/C=C/C(=O)c2cccc(F)c2)cc1/C=C/C(=O)NO | 4.17 µM (active) | –
CC1(C)OC2=C(C(=O)c3ccccc3C2=O)[C@H](NCc2ccccc2)[C@@H]1O | 2.63 µM (active) | –
CCCCCCCCCCCCCCCCCCOCC(O)CO (stereo not given) | – | 85.5% (inactive)
COc1cccc(Nc2ncnn3ccc(CN4CC[C@@H](N)[C@H](O)C4)c23)c1 | 0.184 µM (active) | –
COC(=O)[C@@H](N)Cc1ccc(O)c(O)c1 | – | 84.3% (inactive)
CO[C@H]1/C=C\C=C(\C)C(=O)NC2=CC(=O)C(NCCN(C)C)=C(C[C@@H](C)C[C@H](OC)[C@H](O)[C@@H](C)/C=C(/C)[C@@H]1OC(N)=O)C2=O | 0.0833 µM (active) | –
CCC1NC(=O)c2cc(S(N)(=O)=O)c(Cl)cc2N1 (stereo not given) | – | 81.9% (inactive)
COCCNCc1ccc(-c2cc3nccc(Oc4ccc(NC(=S)NC(=O)Cc5ccc(F)cc5)cc4F)c3s2)nc1 | 0.0259 µM (active) | –
CCCCCCCCCCCCCCCCOCCCOP(=O)(O)COC(CO)Cn1ccc(N)nc1=O (stereo not given) | 3.26 µM (active) | –
O=C([O-])C[O-].[Pt+2] | – | 98.5% (inactive)
Cc1c(O)cccc1C(=O)N[C@@H](CSc1ccccc1)[C@H](O)CN1C[C@H]2CCCC[C@H]2C[C@H]1C(=O)NC(C)(C)C | 13.3 µM (active) | –
Nc1ccc(C(=O)OCC(O)CO)cc1 (stereo not given) | – | 79.8% (inactive)
